The record followed here is ChEMBL document CHEMBL1961873, “Compounds: GSK PKIS; Assays: Nanosyn kinase panel” (2012).

The term inhibition denotes the drop in the measured response relative to a control, in per cent.

Molecules are shown by their SMILES.

The target of test [1] is RAC-alpha serine/threonine-protein kinase (Homo sapiens) (UniProt P31749). The note with it: at 0.1 µM.
The target is the same in test [2]. The settings on record: at 1 µM.
Test [3] deals with RAC-beta serine/threonine-protein kinase (Homo sapiens) (UniProt P31751). The note with it: at 0.1 µM.
Chain of RAC-beta serine/threonine-protein kinase (Homo sapiens) (P31751 whole entry): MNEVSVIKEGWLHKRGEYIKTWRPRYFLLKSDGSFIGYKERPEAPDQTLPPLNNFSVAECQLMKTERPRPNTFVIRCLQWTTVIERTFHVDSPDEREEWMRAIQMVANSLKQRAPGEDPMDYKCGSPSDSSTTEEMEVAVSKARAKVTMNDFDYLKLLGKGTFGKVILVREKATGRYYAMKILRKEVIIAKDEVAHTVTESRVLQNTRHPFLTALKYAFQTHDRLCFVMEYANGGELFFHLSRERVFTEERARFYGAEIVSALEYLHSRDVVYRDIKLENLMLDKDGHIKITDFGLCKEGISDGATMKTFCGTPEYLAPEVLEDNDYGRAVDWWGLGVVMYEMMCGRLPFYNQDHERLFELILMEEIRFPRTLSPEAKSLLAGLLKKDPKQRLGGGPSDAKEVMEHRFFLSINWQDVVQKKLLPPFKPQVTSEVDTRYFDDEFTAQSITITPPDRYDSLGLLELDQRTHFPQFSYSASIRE
Test [4] shares this target. The settings on record: at 1 µM.
Test [5] concerns the target RAC-gamma serine/threonine-protein kinase (Homo sapiens) (UniProt Q9Y243). The note with it: at 0.1 µM.
Test [6] shares this target. The settings on record: at 1 µM.
The target of test [7] is G protein-coupled receptor kinase 6 (Homo sapiens) (UniProt P43250). The settings on record: at 0.1 µM.
Chain of G protein-coupled receptor kinase 6 (Homo sapiens) (P43250 whole entry, looked up): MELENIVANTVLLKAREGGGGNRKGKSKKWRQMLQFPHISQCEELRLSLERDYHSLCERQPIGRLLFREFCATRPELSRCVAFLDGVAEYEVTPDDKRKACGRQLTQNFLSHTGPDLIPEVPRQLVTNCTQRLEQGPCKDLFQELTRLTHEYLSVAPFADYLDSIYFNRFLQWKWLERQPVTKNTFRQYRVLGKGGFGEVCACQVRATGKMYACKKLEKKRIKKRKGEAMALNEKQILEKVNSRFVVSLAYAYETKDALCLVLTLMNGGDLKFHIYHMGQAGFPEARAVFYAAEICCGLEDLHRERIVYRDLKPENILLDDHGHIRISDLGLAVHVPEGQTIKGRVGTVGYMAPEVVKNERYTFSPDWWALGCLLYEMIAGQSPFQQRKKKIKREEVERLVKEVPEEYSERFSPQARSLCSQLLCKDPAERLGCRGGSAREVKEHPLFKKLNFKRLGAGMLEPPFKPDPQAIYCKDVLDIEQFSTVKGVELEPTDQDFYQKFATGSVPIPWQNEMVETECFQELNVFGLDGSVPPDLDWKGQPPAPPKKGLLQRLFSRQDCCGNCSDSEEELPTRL
Test [8] shares this target. The settings on record: at 1 µM.
Test [9] addresses T1, Rhodopsin kinase GRK7 (Homo sapiens) (UniProt Q8WTQ7).
T1 sequence (whole entry): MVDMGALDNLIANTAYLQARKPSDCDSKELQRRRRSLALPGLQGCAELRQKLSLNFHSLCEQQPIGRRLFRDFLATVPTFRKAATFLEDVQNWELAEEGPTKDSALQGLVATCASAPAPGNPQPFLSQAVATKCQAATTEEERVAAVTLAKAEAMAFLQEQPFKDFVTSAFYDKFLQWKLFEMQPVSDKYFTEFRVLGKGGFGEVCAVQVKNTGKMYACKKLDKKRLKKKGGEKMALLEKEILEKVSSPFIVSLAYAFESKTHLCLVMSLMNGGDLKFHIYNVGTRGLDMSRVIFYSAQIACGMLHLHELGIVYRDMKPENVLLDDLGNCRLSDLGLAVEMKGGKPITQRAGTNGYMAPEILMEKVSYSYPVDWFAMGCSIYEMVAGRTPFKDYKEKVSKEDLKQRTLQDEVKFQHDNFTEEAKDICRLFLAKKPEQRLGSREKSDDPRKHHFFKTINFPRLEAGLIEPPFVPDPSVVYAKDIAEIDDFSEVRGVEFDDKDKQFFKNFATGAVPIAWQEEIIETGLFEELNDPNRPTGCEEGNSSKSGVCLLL
The settings on record: at 0.1 µM.

Test [10] deals with T1, Rhodopsin kinase GRK7 (Homo sapiens). The note with it: at 1 µM.
In test [11] the target is Serine/threonine-protein kinase MRCK alpha (Homo sapiens) (UniProt Q5VT25). The settings on record: at 0.1 µM.
Chain of Serine/threonine-protein kinase MRCK alpha (Homo sapiens) (Q5VT25 whole entry): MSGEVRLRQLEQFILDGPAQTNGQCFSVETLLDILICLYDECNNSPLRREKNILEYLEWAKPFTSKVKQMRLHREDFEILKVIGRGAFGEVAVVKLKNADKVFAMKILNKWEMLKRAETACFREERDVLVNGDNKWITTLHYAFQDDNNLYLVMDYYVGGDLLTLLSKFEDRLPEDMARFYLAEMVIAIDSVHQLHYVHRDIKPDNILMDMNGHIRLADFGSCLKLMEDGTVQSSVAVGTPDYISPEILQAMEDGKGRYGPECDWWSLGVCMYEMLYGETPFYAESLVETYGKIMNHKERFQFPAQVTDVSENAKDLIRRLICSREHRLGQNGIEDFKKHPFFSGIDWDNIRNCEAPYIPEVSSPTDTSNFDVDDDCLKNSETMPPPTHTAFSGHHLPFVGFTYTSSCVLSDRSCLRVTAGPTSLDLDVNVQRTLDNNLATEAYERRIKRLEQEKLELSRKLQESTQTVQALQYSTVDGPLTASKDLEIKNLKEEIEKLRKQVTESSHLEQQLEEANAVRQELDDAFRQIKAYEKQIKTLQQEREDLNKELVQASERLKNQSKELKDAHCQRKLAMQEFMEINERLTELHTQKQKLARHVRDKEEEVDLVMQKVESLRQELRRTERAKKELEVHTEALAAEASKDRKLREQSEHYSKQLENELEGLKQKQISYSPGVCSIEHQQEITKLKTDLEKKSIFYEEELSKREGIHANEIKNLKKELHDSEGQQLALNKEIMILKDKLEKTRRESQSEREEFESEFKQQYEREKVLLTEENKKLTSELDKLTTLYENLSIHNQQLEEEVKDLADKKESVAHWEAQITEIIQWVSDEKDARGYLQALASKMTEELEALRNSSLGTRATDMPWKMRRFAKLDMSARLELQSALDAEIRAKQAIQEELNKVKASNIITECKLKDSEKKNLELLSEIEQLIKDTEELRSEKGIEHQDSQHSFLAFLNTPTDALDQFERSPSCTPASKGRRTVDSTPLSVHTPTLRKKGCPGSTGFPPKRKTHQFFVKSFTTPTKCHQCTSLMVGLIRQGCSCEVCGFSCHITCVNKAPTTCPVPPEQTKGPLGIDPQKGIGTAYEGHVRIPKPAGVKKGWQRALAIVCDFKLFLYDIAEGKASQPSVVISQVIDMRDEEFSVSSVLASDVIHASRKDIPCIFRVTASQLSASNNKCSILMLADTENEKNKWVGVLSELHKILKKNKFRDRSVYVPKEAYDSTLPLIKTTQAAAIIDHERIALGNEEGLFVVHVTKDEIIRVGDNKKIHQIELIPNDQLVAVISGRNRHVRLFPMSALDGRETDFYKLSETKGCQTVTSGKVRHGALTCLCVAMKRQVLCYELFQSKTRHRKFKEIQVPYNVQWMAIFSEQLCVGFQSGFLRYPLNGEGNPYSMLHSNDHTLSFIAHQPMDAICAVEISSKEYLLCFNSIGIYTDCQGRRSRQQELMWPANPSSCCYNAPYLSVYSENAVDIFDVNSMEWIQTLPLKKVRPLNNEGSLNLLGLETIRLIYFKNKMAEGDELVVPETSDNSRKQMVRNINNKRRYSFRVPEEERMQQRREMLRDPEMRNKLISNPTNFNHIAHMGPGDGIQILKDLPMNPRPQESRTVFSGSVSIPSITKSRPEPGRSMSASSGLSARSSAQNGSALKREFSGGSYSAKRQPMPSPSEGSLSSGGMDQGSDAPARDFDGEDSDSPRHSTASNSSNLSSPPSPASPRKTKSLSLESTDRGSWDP
The target is the same in test [12]. The settings on record: at 1 µM.
The target of test [13] is Serine/threonine-protein kinase MRCK beta (Homo sapiens) (UniProt Q9Y5S2). The note with it: at 0.1 µM.
The target is the same in test [14]. The note with it: at 1 µM.
Test [15] deals with Ribosomal protein S6 kinase alpha-5 (Homo sapiens) (UniProt O75582). The note with it: at 0.1 µM.
Test [16] shares this target. The note with it: at 1 µM.
Test [17] has as its target Ribosomal protein S6 kinase alpha-4 (Homo sapiens) (UniProt O75676). The settings on record: at 0.1 µM.
Test [18] shares this target. The settings on record: at 1 µM.
Test [19] has as its target Ribosomal protein S6 kinase beta-1 (Homo sapiens) (UniProt P23443). The note with it: at 0.1 µM.
For test [20] the target is unchanged. The settings on record: at 1 µM.

Chain of RAC-gamma serine/threonine-protein kinase (Homo sapiens) (Q9Y243 whole entry): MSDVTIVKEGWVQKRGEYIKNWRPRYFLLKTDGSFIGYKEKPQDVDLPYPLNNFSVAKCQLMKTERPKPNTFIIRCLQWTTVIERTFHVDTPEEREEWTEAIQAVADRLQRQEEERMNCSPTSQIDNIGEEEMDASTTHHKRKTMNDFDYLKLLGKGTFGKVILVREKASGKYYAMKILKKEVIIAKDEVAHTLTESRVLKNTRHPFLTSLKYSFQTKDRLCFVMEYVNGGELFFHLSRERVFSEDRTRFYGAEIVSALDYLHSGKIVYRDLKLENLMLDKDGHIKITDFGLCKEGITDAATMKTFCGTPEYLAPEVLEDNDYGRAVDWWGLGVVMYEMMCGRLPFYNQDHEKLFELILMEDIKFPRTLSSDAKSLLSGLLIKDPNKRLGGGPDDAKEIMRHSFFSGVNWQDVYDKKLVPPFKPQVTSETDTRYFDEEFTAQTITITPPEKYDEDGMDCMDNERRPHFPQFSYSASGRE
Chain of Ribosomal protein S6 kinase beta-1 (Homo sapiens) (P23443 whole entry, looked up): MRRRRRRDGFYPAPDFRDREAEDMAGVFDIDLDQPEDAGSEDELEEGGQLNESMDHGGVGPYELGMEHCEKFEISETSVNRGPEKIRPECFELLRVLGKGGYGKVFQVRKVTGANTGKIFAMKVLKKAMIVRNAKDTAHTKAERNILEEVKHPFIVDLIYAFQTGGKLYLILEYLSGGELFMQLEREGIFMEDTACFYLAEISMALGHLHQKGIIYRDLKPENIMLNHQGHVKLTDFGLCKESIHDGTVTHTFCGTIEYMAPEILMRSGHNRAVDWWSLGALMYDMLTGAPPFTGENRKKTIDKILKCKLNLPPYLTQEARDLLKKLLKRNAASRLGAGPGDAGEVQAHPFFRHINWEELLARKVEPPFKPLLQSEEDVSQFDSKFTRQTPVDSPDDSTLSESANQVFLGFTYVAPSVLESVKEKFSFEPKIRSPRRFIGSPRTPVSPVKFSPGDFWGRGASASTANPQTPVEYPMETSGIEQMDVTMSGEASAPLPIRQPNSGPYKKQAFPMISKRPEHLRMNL
Chain of Ribosomal protein S6 kinase alpha-4 (Homo sapiens) (O75676 whole entry, looked up): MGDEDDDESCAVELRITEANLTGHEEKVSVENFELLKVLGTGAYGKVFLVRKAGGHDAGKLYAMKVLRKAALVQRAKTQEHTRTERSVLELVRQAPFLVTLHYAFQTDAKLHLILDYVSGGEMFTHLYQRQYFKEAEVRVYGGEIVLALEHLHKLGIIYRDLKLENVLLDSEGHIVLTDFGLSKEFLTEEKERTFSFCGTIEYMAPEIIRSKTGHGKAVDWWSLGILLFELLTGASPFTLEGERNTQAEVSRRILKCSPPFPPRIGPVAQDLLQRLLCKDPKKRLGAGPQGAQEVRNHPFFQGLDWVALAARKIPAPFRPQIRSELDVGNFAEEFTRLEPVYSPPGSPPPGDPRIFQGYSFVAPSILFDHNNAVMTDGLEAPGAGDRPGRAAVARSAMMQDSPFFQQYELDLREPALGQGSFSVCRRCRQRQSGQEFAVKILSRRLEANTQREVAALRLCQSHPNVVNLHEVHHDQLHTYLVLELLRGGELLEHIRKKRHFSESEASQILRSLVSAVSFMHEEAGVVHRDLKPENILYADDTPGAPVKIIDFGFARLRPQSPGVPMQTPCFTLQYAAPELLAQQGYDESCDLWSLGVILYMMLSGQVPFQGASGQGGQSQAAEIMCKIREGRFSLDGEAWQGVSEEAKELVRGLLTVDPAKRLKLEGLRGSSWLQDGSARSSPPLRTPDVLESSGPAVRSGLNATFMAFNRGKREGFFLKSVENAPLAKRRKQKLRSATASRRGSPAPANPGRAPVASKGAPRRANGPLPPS
Chain of RAC-alpha serine/threonine-protein kinase (Homo sapiens) (P31749 whole entry): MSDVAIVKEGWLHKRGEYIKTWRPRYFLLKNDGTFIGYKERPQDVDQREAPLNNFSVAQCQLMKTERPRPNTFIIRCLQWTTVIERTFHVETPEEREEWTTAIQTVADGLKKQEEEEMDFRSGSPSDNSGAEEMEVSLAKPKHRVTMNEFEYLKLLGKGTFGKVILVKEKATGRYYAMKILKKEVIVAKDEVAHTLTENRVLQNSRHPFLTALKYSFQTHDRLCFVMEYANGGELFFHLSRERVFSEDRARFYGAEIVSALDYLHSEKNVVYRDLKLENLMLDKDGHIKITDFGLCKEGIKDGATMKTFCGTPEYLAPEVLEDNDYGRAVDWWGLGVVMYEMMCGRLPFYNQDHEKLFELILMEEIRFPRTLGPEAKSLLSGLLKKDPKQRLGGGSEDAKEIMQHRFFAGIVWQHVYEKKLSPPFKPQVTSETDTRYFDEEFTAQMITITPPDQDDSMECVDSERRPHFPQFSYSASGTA

With `O=C(Nc1n[nH]c2cc(-c3ccccc3)ccc12)C1CC1`, the inhibition in test [1] is 0.57%; in [2], -0.63%; in test [3], 1.2%; in test [4], 1.68%; in test [5], 0.33%; in test [6], 2.94%. Besides, the inhibition is 2.59% in [7]; 3.48% in test [8]; 3.13% in [9]; 3.52% in test [10]; 0.05% in test [11]; -1.04% in [12]. In addition, the inhibition in test [13] stood at 0.91%; in test [14] it was 0.02%; in [15] it was 5.17%; in test [16], 5.56%; in test [17] it was 2.14%; in [18], 1.76%. Further, the values for the inhibition in test [19] and in test [20] were 0.9% and 1.27%, respectively.

Take `COc1ccc(C2=C(N3CCc4ccccc43)C(=O)NC2=O)cc1`: the inhibition worked out at 0.6% in test [1]; 0.96% in [2]; 2.65% in test [3]; 1.87% in test [4]; 1.01% in test [5]; 2.72% in test [6]. In addition, the inhibition in [7] is 8.72%; in test [8] it was 8.49%; in [9] it was 27.9%; in [10], 20.3%; in [11], -0.56%; in test [12], -0.21%. For the same compound, the inhibition worked out at 1.1% in test [13]; 0.12% in test [14]; 4.26% in test [15]; 3.53% in [16]; 2.26% in test [17]; 3.24% in test [18]. Moreover, the inhibition in test [19] was 1.91%; in test [20], 3.41%.

Consider `Fc1ccc(-c2ncn(C3CCNCC3)c2-c2ccnc(Oc3ccc(Oc4ccccc4)cc3)n2)cc1`, for which the inhibition amounted to 1.23% in test [1]; 1.87% in [2]; 1.23% in test [3]; 1.51% in test [4]; 2.28% in test [5]; 4.62% in test [6]. Moreover, the inhibition in test [7] was 3.64%; in test [8] it was 6.73%; in [9], 10.9%; in test [10] it was 3.4%; in test [11], 5.81%; in [12], 7.37%. Also, the inhibition in [13] is -0.26%; in [14], 1.5%; in test [15] it was 10.2%; in test [16], 11.9%; in [17], 2.53%; in [18], 5.09%. In addition, the inhibition is 2.41% in [19] and 4.57% in test [20].

As to `CN(C)CCCNc1nccc(-c2c(-c3ccc(F)cc3)nn3cc(C(F)(F)F)ccc23)n1`, the inhibition was -2.46% in test [1]; -2.95% in test [2]; -2.07% in test [3]; -3.03% in test [4]; -2.14% in [5]; -2.29% in test [6]. The inhibition in test [7] was 0.16%; in [8], -2.93%; in test [9], -0.49%; in test [10] it was -5.64%; in [11] it was 0.46%; in test [12], 1.03%. Further, the inhibition in test [13] stood at 0.48%; in test [14] it was 1.09%; in [15], 1.3%; in test [16], 2.69%; in test [17], 1.95%; in test [18] it was 4.5%. Further, the figures for the inhibition in [19] and in test [20] were 2.93% and 3.55%, respectively.

`CN(C)CCOc1ccc(-c2cc(-c3ccc4c(c3)CCC4=NO)c(-c3ccncc3)o2)cc1`: the inhibition in test [1] was -0.58%; in test [2] it was -0.16%; in [3], -0.71%; in [4], -0.42%; in test [5], -0.65%; in [6], 5.79%. For the same compound, the inhibition in test [7] was -3.48%; in [8] it was -0.1%; in test [9] it was 2.18%; in test [10], -5.7%; in test [11], -0.43%; in test [12], -0.33%. Further, the inhibition was -0.99% in test [13]; -2.76% in test [14]; -1.98% in [15]; -2.88% in test [16]; 0.1% in test [17]; -2.21% in test [18]. Moreover, the figures for the inhibition in [19] and in test [20] were -1.83% and -2.77%, respectively.

Turning to `NC(=O)Cc1ccccc1Oc1nccc(-c2c(-c3ccc(F)cc3)ncn2C2CCNCC2)n1`, the inhibition in [1] came out at 0.16%; in test [2], 0.12%; in [3], 1.23%; in [4] it was 0.29%; in [5], 0.15%; in [6], 1.21%. Besides, the inhibition in test [7] was -1.33%; in [8], -0.72%; in [9] it was 1%; in test [10], 1.09%; in test [11], 0.16%; in [12], -0.52%. The inhibition was -0.05% in test [13]; 1.05% in test [14]; 2.22% in test [15]; 1.53% in [16]; -1.39% in [17]; 1.64% in test [18]. The inhibition in test [19] is 0.73%; in test [20] it was 1.27%.
